Screens from PubChem.
Shown are actives, neighbours in structure and some others; about 9.2% of the full set was active somewhere.
USP10 inh: inhibitors of human USP10 deubiquitinase; inhibition, % at 20 µM; Q14694; 1.1% of 47,000 active; AID 1645856; purified USP10, Ub-rhodamine fluorescence, 60 min
USP8 block: human USP8 deubiquitinase inhibition; inhibition, % at 20 µM; AID 1645853; 4.2% of 47,000 active; purified USP8, Ub-rhodamine cleavage fluorescence, 30 min; P40818
USP17 inh: inhibitors of human USP17 deubiquitinase; A8MUK1; purified USP17, Ub-rhodamine cleavage fluorescence, 3 h; inhibition, % at 50 µM; 6.5% of 47,000 active; AID 1645855
UCHL1 inh: inhibitors of human UCHL1 deubiquitinase; 0.2% of 47,000 active; inhibition, % at 20 µM; P09936; purified UCHL1, Ub-rhodamine cleavage fluorescence
USP7 block: blocks human USP7 ubiquitin-rhodamine cleavage; Q93009; purified USP7, Ub-rhodamine cleavage fluorescence; inhibition, % at 20 µM; 0.3% of 47,000 active
OTUD3 inh: human OTUD3 deubiquitinase inhibition | purified OTUD3, Ub-rhodamine fluorescence, 2 h | inhibition, % at 25 µM | 0.7% of 47,000 active
Target sequence (Q5T2D3 whole entry, looked up): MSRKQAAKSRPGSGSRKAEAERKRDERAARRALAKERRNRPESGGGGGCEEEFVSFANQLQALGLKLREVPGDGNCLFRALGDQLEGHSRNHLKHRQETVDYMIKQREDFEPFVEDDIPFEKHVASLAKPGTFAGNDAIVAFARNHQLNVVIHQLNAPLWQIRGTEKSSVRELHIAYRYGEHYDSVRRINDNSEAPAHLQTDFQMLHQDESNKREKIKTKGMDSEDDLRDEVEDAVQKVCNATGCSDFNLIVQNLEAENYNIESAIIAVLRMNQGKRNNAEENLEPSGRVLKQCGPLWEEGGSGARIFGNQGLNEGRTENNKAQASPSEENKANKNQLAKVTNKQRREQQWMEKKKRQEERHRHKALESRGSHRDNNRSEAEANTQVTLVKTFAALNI
A number is an active result; . = inactive; / = not tested or not shown. Rule as the data show it: active = inhibition above about 30%; inactive = the rest.

SMILES | USP10 inh | USP8 block | USP17 inh | UCHL1 inh | USP7 block | OTUD3 inh
Cc1cc(-c2ccc(S(=O)(=O)NCc3ccccc3C)s2)on1 | . | . | 35.4 | . | . | .
Cc1cc(-c2ccc(S(=O)(=O)NCc3ccc(Cl)cc3)s2)on1 | . | . | 76.5 | . | . | .
O=C(Nc1nccs1)C1c2ccccc2C(=O)N(c2ccccc2)C12CCCCC2 (configuration not stated) | . | . | 34 | . | . | .
Cc1ccc(S(=O)(=O)N2CCN(S(=O)(=O)N3CCCCCC3)CC2)cc1 | . | 31 | . | . | . | .
Cc1nc(-c2ncc[nH]2)cc(C2CCN(C(=O)C3CCC3)CC2)n1 | . | . | . | . | . | .
COc1cccc(-c2cc(C(=O)NC3CCCCCC3)[nH]n2)c1 | . | . | . | . | . | .
Nc1ncc(Br)cc1S(=O)(=O)NCCN1CCN(c2ccccc2F)CC1 | . | . | . | . | . | .
COc1ccc(OC)c2c(C)cc(N3CC(C)CC(C)C3)nc12 (configuration not stated) | . | 98 | 96 | . | . | 30
C[C@@H]1OC(=O)C2=C1O[C@@H]1[C@@H](O)[C@]3(O)CCCC[C@H]3[C@](C)(C2=O)[C@@H]1C | . | . | . | . | . | .
FC(F)(F)c1cccc(Nc2nc(-c3ccccn3)nc3ccccc23)c1 | . | . | 74.5 | . | . | .
O=C(Cn1c(=O)cnc2ccccc21)NCCc1ccc(Cl)cc1Cl | . | . | . | . | . | .
COc1ccc(-c2nc3n(n2)C(CC(=O)Nc2cccc4ccccc24)C(=O)N3)cc1 (configuration not stated) | 41 | 51 | . | . | . | .
O=C1c2cnc3nc(SCc4ccccc4Cl)nn3c2CC2c3ccccc3CCN12 (configuration not stated) | . | . | . | . | . | .
COc1ccc(CN2CC[C@@H]3NS(=O)(=O)c4ccccc4O[C@H]3CC2)cc1 | . | . | . | . | . | .
CCn1c(=O)c(C(=O)Nc2cccc(F)c2)nc2ccccc21 | . | . | . | . | . | .
NC(=O)Cn1c(=O)n(Cc2ccc(C(=O)NC3CCCC3)cc2)c(=O)c2ccccc21 | . | . | 53.1 | . | . | .
CCc1nnc(-c2nnc(NCCOc3ccccc3OC)c3ccccc23)o1 | . | 66 | . | . | . | .
O=C(NC1CC1)c1ccc(-c2ccc(N3CCCCC3)nc2)cc1 | . | . | 48 | . | . | .
CC1Cc2ccccc2N1C(=O)Cc1csc(NC(=O)c2ccc(=O)[nH]c2)n1 (configuration not stated) | . | 46.9 | . | . | . | .
COC(=O)c1cn(CC(=O)N2CCCc3ccccc32)c2ccccc12 | . | . | 40.7 | . | . | .
N#Cc1c(-c2cccs2)cc(-c2cccs2)[nH]c1=O | . | . | . | . | . | .
O=C1COC2(CCN(C(=O)C3(c4cccc(F)c4)CCOCC3)C2)CN1c1ccc(F)cc1 (configuration not stated) | . | . | . | . | . | .
O[C@H]1[C@H](O)[C@H](Oc2ccccc2)CC[C@H]1NCc1cccnc1 | . | . | . | . | . | .
CC(=O)Nc1ccc(NC(=O)Nc2ccc(F)cc2)cc1 | . | . | 34 | . | . | .
COc1ccccc1NS(=O)(=O)c1ccc(NC(=O)Cc2ccc(Cl)cc2)cc1 | . | . | 45 | . | . | .
SMILES | USP10 inh | USP8 block | USP17 inh | UCHL1 inh | USP7 block | OTUD3 inh
O=C(CC1SC(=O)NC1=O)Nc1cccc(C(F)(F)F)c1 (configuration not stated) | . | . | . | . | . | .
CCOC(=O)c1cc2c(ccn2C)n1CC(=O)N1CCCCC1 | . | . | . | . | . | .
CC1CCCN(C(=O)Cn2cccc(-c3nc(C4CC4)no3)c2=O)C1 (configuration not stated) | . | . | . | . | / | .
O=C(Cn1c(COc2ccccc2)nc2ccccc21)Nc1cc(Cl)cc(Cl)c1 | . | 73.4 | . | . | . | .
CN1CCN(c2ncnc3c2oc2ccc(Cl)cc23)CC1 | . | . | . | . | . | 88
COc1ccc(-n2c(SCC(=O)c3ccc(F)cc3)nnc2-c2cccnc2)cc1 | . | . | 70.7 | . | . | .
Brc1ccc(Nc2nc(-c3ccccn3)nc3ccccc23)cc1 | . | 92.9 | 52.0 | . | . | 51.2
COc1cc(NC(=O)c2ccco2)c(OC)cc1NC(=O)CN1CCCCC1 | . | . | . | . | . | .
COc1ccc(NC(=O)Cc2ccccc2)cc1S(=O)(=O)Nc1ccccc1Cl | . | . | . | . | . | .
c1cnc(N2CCN(c3ncnc4c3oc3ccccc34)CC2)nc1 | . | . | . | . | . | .
COc1cccc(-c2ccnc3[nH]c(=O)[nH]c(=O)c23)c1 | . | . | 74 | . | . | .
